The source made the active and inactive calls. Unless noted, the rule behind the calls is not given here.
Key:
[1] = system: Wnt5a (protein binding on small-molecule microarray); test: small molecules binding Wnt5a protein – biophysical, small-molecule microarray, 635/667 nm fluorescence, primary screen (AID 1142); settings: 635 nm fluorescence, higher = more signal;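 note: fluorescence read at 667 nm with signal to noise per printed feature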
[2] = ATP-based viability of Huh7 replicon cells – cell-based, CellTiter-Glo luminescence, basal, 48 h, cytotoxicity control for HCV replication inhibitor project, primary screen (AID 1143); settings: higher = more signal, called active from +8 up or from −8 down;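 note: Huh7 hepatoma cells carrying a hepatitis C replication reporter with no stimulus; test concentration not given here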
[3] = Pseudomonas biofilm growth suppression – PAO1 strain, BacTiter-Glo luminescence, LB-PBS, primary screen (AID 1144); settings: P. aeruginosa PAO1 biofilm, 12 h, higher = more signal
[4] = basal CRE-LacZ reporter activity in PC12 – cell-based, unstimulated, primary screen (AID 1145); settings: no forskolin, luminescence, 4.5 h, higher = more signal, called active from +8 up or from −8 down
[5] = forskolin-driven CRE-LacZ activity in PC12 – cell-based, CRE-LacZ reporter, forskolin-stimulated, primary screen (AID 1146); settings: luminescence, 4.5 h, higher = more signal, called active from +8 up or from −8 down;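 note: PC12 cells with 6xCRE LacZ reporter stimulated by forskolin 10 µM; beta-galactosidase reporter signal reflecting CREB driven transcription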
[6] = molecular target: Streptavidin (Streptomyces avidinii) (UniProt P22629); test: compounds binding control protein streptavidin – biophysical, small-molecule microarray, 635/667 nm fluorescence, artefact control for SMM compound annotation, primary screen (AID 1147); settings: higher = more signal;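 note: signal reflects streptavidin binding to arrayed compounds as a control protein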
[7] = probe aInhba binding on compound microarray – biochemical, small-molecule microarray, 635/667 nm fluorescence, primary screen (AID 1148); settings: higher = more signal;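 note: score merges 667nm spot fluorescence with signal-to-noise for antibody binding to printed compounds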
[8] = molecular target: Torsin-1A (Homo sapiens) (UniProt O14656); test: TOR1A wild-type binding on microarray – cell lysate, small-molecule microarray, lysate, 635/667 nm, primary screen (AID 1149); settings: COS7 hTOR1A-WT lysate, 635 nm fluorescence, higher = more signal
[9] = molecular target: Torsin-1A (Homo sapiens) (UniProt O14656); test: torsin A mutant lysate binding on microarrays – cell lysate, small-molecule microarray, COS7 lysate, 635/667 nm fluorescence, primary screen (AID 1150); settings: COS7 hTOR1A mutant lysate, 635 nm fluorescence, higher = more signal;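 note: score pools 667 nm emission and signal to noise measuring lysate protein binding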
[10] = system: Sonic hedgehog protein (Shh); test: Sonic hedgehog microarray binding compounds – biochemical, small-molecule microarray, 635/667 nm fluorescence, primary screen (AID 1151); settings: 635 nm fluorescence, higher = more signal;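 note: Shh protein binding to compounds spotted on small-molecule microarray slides; score combines spot fluorescence intensity with signal-to-noise across triplicate slides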

Chain of Torsin-1A (Homo sapiens) (O14656 whole entry, looked up): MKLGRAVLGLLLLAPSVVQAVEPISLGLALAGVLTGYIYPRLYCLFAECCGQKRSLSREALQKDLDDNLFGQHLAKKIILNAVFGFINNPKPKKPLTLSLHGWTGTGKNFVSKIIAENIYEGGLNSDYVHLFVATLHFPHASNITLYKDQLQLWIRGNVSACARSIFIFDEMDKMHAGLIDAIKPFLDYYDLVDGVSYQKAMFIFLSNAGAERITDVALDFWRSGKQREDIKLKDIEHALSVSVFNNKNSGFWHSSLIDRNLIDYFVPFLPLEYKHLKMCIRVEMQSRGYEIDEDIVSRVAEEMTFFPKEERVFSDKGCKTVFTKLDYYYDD
Chain of Streptavidin (Streptomyces avidinii) (P22629 whole entry, looked up): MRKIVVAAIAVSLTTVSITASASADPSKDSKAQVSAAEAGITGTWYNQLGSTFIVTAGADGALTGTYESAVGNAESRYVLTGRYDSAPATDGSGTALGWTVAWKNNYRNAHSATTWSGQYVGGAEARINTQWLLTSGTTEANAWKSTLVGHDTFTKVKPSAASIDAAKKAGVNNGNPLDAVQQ

Compound	composite z-score [1]	z-score [2]	z-score [3]	z-score [4]	z-score [5]	composite z-score [6]	composite z-score [7]	composite z-score [8]	composite z-score [9]	composite z-score [10]
O=C1OC[C@@H](c2ccccc2)n2cc(/C=C/c3ccccc3)cc21	0.044	-4.14 (inactive)	0.927 (inactive)	9.55 (active)	-0.54 (inactive)	0.723	-0.0933	-1.43	-0.565	0.319
O=C1N(Cc2ccccc2)Cc2ccccc2C[C@@]12COC(c1ccc(OCCCO)cc1)=N2	0.165	-5.94 (inactive)	1.31 (inactive)	1.45 (inactive)	-2.33 (inactive)	-0.0644	0.108	0.356	0.695	0.0301
CCCN1C(=O)[C@@]2(c3ccc([N+](=O)[O-])cc3)CC(=O)N(C3CCCCC3)[C@@H]2c2ccc(CO)cc21	0.0899	0.677 (inactive)	-0.0723 (inactive)	0.389 (inactive)	-0.131 (inactive)	-0.397	-0.168	0.515	-0.187	1.08
COC(=O)[C@@]1(Cc2ccc(F)cc2)[C@@H]2C(=CC(=O)[C@H]2CC(=O)C(=O)N2CCCC2)CN1C(=O)c1ccccc1	1.74	-4.86 (inactive)	0.137 (inactive)	-0.189 (inactive)	1.86 (inactive)	0.696	0.731	0.448	1.01	1.82
CC(C)(C)OC(=O)CC[C@]1(C(N)=O)N=C(c2ccc(OCCCO)cc2)O[C@H]1c1ccccc1N=[N+]=[N-]	0.641	-0.284 (inactive)	0.303 (inactive)	1.05 (inactive)	-0.677 (inactive)	1.49	0.0966	0.448	0.424	-0.74
COC(=O)[C@H]1N=C(c2ccc(OCCCO)cc2)O[C@H]1c1ccccc1N=[N+]=[N-]	0.563	-2.38 (inactive)	-0.17 (inactive)	1.18 (inactive)	0.226 (inactive)	0.489	0.317	0.698	0.175	-0.207
CN(C)CCCC[C@@H]1NC(=O)[C@H]2C[C@@H](C(=O)NCCCCCCNC(=O)CS)[C@@H](c3cccc(OCCO)c3)N2C1=O	0.1	1.17 (inactive)	-0.444 (inactive)	-0.809 (inactive)	-1.09 (inactive)	0.0448	-0.101	0.0638	0.767	0.871
CCCCN1CC=CC23O[C@@H]4/C=C\CCCOC(=O)C4[C@H]2C(=O)N(CCCCCCO)[C@@H]3C1=O (stereo not given in full)	-0.525	0.121 (inactive)	-1.2 (inactive)	0.475 (inactive)	-0.34 (inactive)	-0.654	-0.154	-1.63	-1.49	0.145
C=C(CC1([C@@H](NP(=O)(c2ccccc2)c2ccccc2)[C@H]2C[C@@H]2CCCC)CC1)c1cccc(OC)c1	0.0445	-1.65 (inactive)	0.496 (inactive)	0.0109 (inactive)	0.276 (inactive)	0.566	0.0227	-0.547	-0.302	-0.836
C[C@@]1([C@@H](NS(=O)(=O)c2cccc3cccnc23)c2ccc(-c3ccccc3)cc2)C[C@H]1C1CCCCC1	0.17	-2.15 (inactive)	0.33 (inactive)	0.583 (inactive)	-0.152 (inactive)	1.15	0.417	-0.293	0.0327	-0.517
[N-]=[N+]=NCc1ccccc1[C@H]1OC(c2ccc(OCCCO)cc2)=N[C@@]1(Cc1ccccc1N=[N+]=[N-])C(=O)N1CCOCC1	0.135	-3.35 (inactive)	-0.149 (inactive)	2.61 (inactive)	-0.529 (inactive)	1.24	0.222	0.249	0.488	-1.15
COc1cccc(C)c1NC(=O)O[C@H]1[C@H](OC(=O)Nc2ccccc2)[C@@H](OC(=O)Nc2ccccc2)[C@@H](OC)O[C@@H]1CO	0.486	-4.16 (inactive)	-1.16 (inactive)	1.61 (inactive)	-2.37 (inactive)	0.163	0.0227	2.57	0.958	0.958
CC(C)Cc1ccc(CN2CC[C@@H](NC(=O)c3ccccc3)C2)cc1	-0.36	-2.65 (inactive)	0.241 (inactive)	3.31 (inactive)	0.603 (inactive)	-0.238	-0.157	0.205	0.134	-0.0199

From PubChem BioAssay
